According to PubChem BioAssay (NCI):
This is part of a sample that, as a whole, favours compounds with a hit. Of some 83,000 tested, about 20% had one in any assay.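 Percent growth is the endpoint: 0 to 100 indicates growth inhibition (40 means 60% inhibition), 0 means no net growth, and negative values indicate cell death.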 Unmarked numbers belong to inactive results. The source made the active and inactive calls. Rule for the calls: active = growth percent below 10; inactive = the rest.

system: SW-620 colon; assay: NCI-60 one-dose screen, 48 h (100 = growth as untreated, 0 = no growth, -100 = all killed); conditions: 10 µM unless noted

Point of comparison: `CC(O)c1cc[cH-]c1.[Fe+2].c1cc[cH-]c1` (stereo not given), growth 103%. Against it:
- COc1cc2ncnc(-n3ncc4cc(NC(=O)Nc5ccccc5)ccc43)c2cc1OC — lower, 49.5%
- CC1(c2ccc(Br)cc2)NC(=O)NC1=O (stereo not given) — higher, 106%
- O=C(N/N=C\c1ccc(Cl)cc1)C(=O)N/N=C\c1ccc(Cl)cc1 — higher, 113%
- COc1cc(-c2nc(/C=C3/C(=O)Nc4ccccc43)c3ccccn23)cc(OC)c1OC — lower, 88.7%
- CCCCN(CCCC)c1ccc(C(=O)O)cc1 — higher, 107%
- COC(=O)c1c[n+]([O-])ccc1OC — higher, 109%
- CC(=O)O.[In] — higher, 106%
- Cc1nnc(/N=C2\NC(=O)/C(=C/C=C/c3ccccc3)S2)s1 — lower, 74.1%
- CC(=O)N1N=C(c2ccc(Cl)cc2)CC1c1cn(-c2ccccc2)nc1-c1ccc([N+](=O)[O-])cc1 (stereo not given) — lower, 99%
- Nc1nc2c(c3ncncc13)C(c1cccc(C(F)(F)F)c1)Cc1ncncc1-2 (stereo not given) — lower, 28.9%
- O=C(Nc1ccccc1)Nc1ccc(Nc2ncnc3sc4c(c23)CCCC4)cc1 — higher, 106%
- CCCC(C)c1cc(Cc2cc(Cl)cc(Cl)c2O)c(O)c(Cc2cc(Cl)cc(Cl)c2O)c1 (stereo not given) — lower, 12.9%
- CCC(C)(CC)c1ccc(O)c(C)c1 — higher, 107%
- CC1(C)CC(=O)C2=C(C1)Oc1nc(N)c(C#N)c(N)c1C2c1ccc(F)cc1 (stereo not given) — lower, 101%
- CCOc1ccc(/C=N/NC(=O)c2cccc3ccccc23)cc1OCC — higher, 105%
- CCN(CC)C(=O)C1(C)CCCC2(C)c3cc(OC(C)=O)ccc3CCC12 (stereo not given) — lower, 89.1%
- COc1ccc(-c2nc(SCC(C)C)nc(Nc3ccc(C(=O)O)cc3)c2C#N)cc1 — lower, 102%
- CC1(C)C(O)NC(Cl)=C(C#N)C1(C#N)C#N (stereo not given) — lower, 102%
- COC(=O)C(C)[C@H]1CC[C@@H]2[C@]1(C)CC=C1[C@]23C=C[C@]2(C[C@@H](OC(C)=O)CC[C@]12C)C(C(=O)OC)C3C(=O)OC (stereo not given in full) — lower, 102%
- CC(C)C(=O)c1ccc(Cl)s1 — higher, 107%
- CC1=C(C)C(=O)C(C(C)C2=C(C)C(=O)C(C)=C(C)C2=O)=C(C)C1=O — higher, 107%
- Cc1ccc2c(O)c(O)cc(NC(C)CCCN)c2n1 (stereo not given) — lower, 73.2%
- O=S(=O)(Cc1cccc2c(CS(=O)(=O)c3ccc(Cl)cc3)cccc12)c1ccc(Cl)cc1 — lower, 88.5%
- C=CN(C)S(C)(=O)=O — lower, 19.9%
- CCCCCCCCCCCCCCCCC(=O)O.CCCCCCCCCCCCCCCCCC(=O)O.CCCCCCCCCCCCCCCCCC(=O)O.CCCCCCCCCCCCCCCCCC(=O)O.CCCCCCCCCCCCCCCCCC(=O)O.CO[CH-]OC12COC1CC(O)C1(C)C(O)C(OC(C)O)C3=C(C)C(OC(=O)C(O)C([NH-])c4ccccc4)CC(O)(C(OC(=O)c4ccccc4)C21)C3(C)C.[Cu+].[Zn].[Zn].[Zn].[Zn].[Zn] (stereo not given) — lower, 44.7%
- COc1ccccc1Cn1cc2c(c1)-c1oncc1CC2 — lower, 27%
- O=C(/C=C\c1ccccc1Cl)c1ccccc1 — lower, 82.5%
- CCOC(=O)C(C)C(C)(O)c1ccccc1 (stereo not given) — higher, 114%
- CCCCCCCCCCCC(=O)OC(C)C(=O)Nc1ccccc1 (stereo not given) — lower, 95.1%
- CCCCCCCCCCC1OC(C)CC(C)O1 (stereo not given) — the same, 103%
- COc1cc(OC)c(/C=C/c2ccc3ccccc3[n+]2C)c(OC)c1 — lower, 13.5%
- CCOC(=O)c1cc(C(=O)c2ccc(Br)cc2)n2cc(C)cc(C)c12 — the same, 103%
- Cc1ccc(OCCn2ccc(=O)n(CCOc3ccc(Cl)cc3C(=O)c3cc(C)cc(C)c3)c2=O)cc1 — lower, 29.7%
- O=C1C(Cl)=C(SC2=NCCN2)C(=O)c2ccccc21 — lower, 95.6%

With `O=C1Nc2ccccc2/C1=C/c1cn(CC(O)Cn2cc(/C=C3\C(=O)Nc4ccccc43)c3ccccc32)c2ccccc12` (stereo not given) the growth was -60.4% (active).
With `O=C(/C=C\c1ccc(NCc2ccc(C(=O)O)cc2)cc1)CCl` the growth was 3.72% (active).
In the case of `O=C(/C=C/c1cccc(O)c1)c1cccc(-n2cc(-c3ccc(Cl)cc3)[nH]c2=O)c1`, the growth is reported as -75.4% (active).
`CC(=O)OCC(=O)[C@@]1(O)[C@H](C)C[C@H]2[C@@H]3C=C(C)C4=Cc5c(cnn5-c5ccc(F)cc5)C[C@]4(C)[C@H]3[C@@H](O)C[C@@]21C` was tested, and the growth was -70.3% (active).
With `CCCCCCCCCCCCCCCCCC1=NCCN1CS(=O)(=O)O` the growth was 4.2% (active).

system: MCF7 breast; assay: as above; conditions: 10 µM unless noted

In the case of `COc1cc2ncnc(-n3ncc4cc(NC(=O)Nc5ccccc5)ccc43)c2cc1OC`, the growth is reported as -20.3% (active).
`O=C1Nc2ccccc2/C1=C/c1cn(CC(O)Cn2cc(/C=C3\C(=O)Nc4ccccc43)c3ccccc32)c2ccccc12` (stereo not given) was tested, and the growth was -67.5% (active).
With `CCCC(C)c1cc(Cc2cc(Cl)cc(Cl)c2O)c(O)c(Cc2cc(Cl)cc(Cl)c2O)c1` (stereo not given) the growth was 4.88% (active).
For `O=C(/C=C/c1cccc(O)c1)c1cccc(-n2cc(-c3ccc(Cl)cc3)[nH]c2=O)c1`, the growth was -8.69% (active).
With `C=CN(C)S(C)(=O)=O` the growth was 4.56% (active).
`COc1cc(OC)c(/C=C/c2ccc3ccccc3[n+]2C)c(OC)c1` was tested, and the growth was 3.94% (active).

Point of comparison: `CCOC(=O)c1cc(C(=O)c2ccc(Br)cc2)n2cc(C)cc(C)c12`, growth 90%. Against it:
- CC1(c2ccc(Br)cc2)NC(=O)NC1=O (stereo not given) — higher, 101%
- O=C(N/N=C\c1ccc(Cl)cc1)C(=O)N/N=C\c1ccc(Cl)cc1 — higher, 96.5%
- COc1cc(-c2nc(/C=C3/C(=O)Nc4ccccc43)c3ccccn23)cc(OC)c1OC — lower, 40.1%
- CCCCN(CCCC)c1ccc(C(=O)O)cc1 — higher, 98.6%
- COC(=O)c1c[n+]([O-])ccc1OC — higher, 101%
- CC(=O)O.[In] — higher, 108%
- Cc1nnc(/N=C2\NC(=O)/C(=C/C=C/c3ccccc3)S2)s1 — lower, 39.9%
- CC(=O)N1N=C(c2ccc(Cl)cc2)CC1c1cn(-c2ccccc2)nc1-c1ccc([N+](=O)[O-])cc1 (stereo not given) — higher, 95.9%
- Nc1nc2c(c3ncncc13)C(c1cccc(C(F)(F)F)c1)Cc1ncncc1-2 (stereo not given) — lower, 19.2%
- O=C(Nc1ccccc1)Nc1ccc(Nc2ncnc3sc4c(c23)CCCC4)cc1 — higher, 96.2%
- O=C(/C=C\c1ccc(NCc2ccc(C(=O)O)cc2)cc1)CCl — lower, 24%
- CCC(C)(CC)c1ccc(O)c(C)c1 — higher, 99%
- CC1(C)CC(=O)C2=C(C1)Oc1nc(N)c(C#N)c(N)c1C2c1ccc(F)cc1 (stereo not given) — higher, 109%
- CCOc1ccc(/C=N/NC(=O)c2cccc3ccccc23)cc1OCC — higher, 92.9%
- CCN(CC)C(=O)C1(C)CCCC2(C)c3cc(OC(C)=O)ccc3CCC12 (stereo not given) — lower, 87.9%
- COc1ccc(-c2nc(SCC(C)C)nc(Nc3ccc(C(=O)O)cc3)c2C#N)cc1 — lower, 67.2%
- CC(O)c1cc[cH-]c1.[Fe+2].c1cc[cH-]c1 (stereo not given) — higher, 103%
- CC1(C)C(O)NC(Cl)=C(C#N)C1(C#N)C#N (stereo not given) — higher, 107%
- COC(=O)C(C)[C@H]1CC[C@@H]2[C@]1(C)CC=C1[C@]23C=C[C@]2(C[C@@H](OC(C)=O)CC[C@]12C)C(C(=O)OC)C3C(=O)OC (stereo not given in full) — lower, 83.9%
- CC(C)C(=O)c1ccc(Cl)s1 — lower, 88.9%
- CC1=C(C)C(=O)C(C(C)C2=C(C)C(=O)C(C)=C(C)C2=O)=C(C)C1=O — higher, 102%
- Cc1ccc2c(O)c(O)cc(NC(C)CCCN)c2n1 (stereo not given) — lower, 13.3%
- O=S(=O)(Cc1cccc2c(CS(=O)(=O)c3ccc(Cl)cc3)cccc12)c1ccc(Cl)cc1 — lower, 85.4%
- CCCCCCCCCCCCCCCCC(=O)O.CCCCCCCCCCCCCCCCCC(=O)O.CCCCCCCCCCCCCCCCCC(=O)O.CCCCCCCCCCCCCCCCCC(=O)O.CCCCCCCCCCCCCCCCCC(=O)O.CO[CH-]OC12COC1CC(O)C1(C)C(O)C(OC(C)O)C3=C(C)C(OC(=O)C(O)C([NH-])c4ccccc4)CC(O)(C(OC(=O)c4ccccc4)C21)C3(C)C.[Cu+].[Zn].[Zn].[Zn].[Zn].[Zn] (stereo not given) — lower, 22.1%
- COc1ccccc1Cn1cc2c(c1)-c1oncc1CC2 — lower, 13.4%
- CC(=O)OCC(=O)[C@@]1(O)[C@H](C)C[C@H]2[C@@H]3C=C(C)C4=Cc5c(cnn5-c5ccc(F)cc5)C[C@]4(C)[C@H]3[C@@H](O)C[C@@]21C — lower, 18.9%
- O=C(/C=C\c1ccccc1Cl)c1ccccc1 — lower, 46.8%
- CCOC(=O)C(C)C(C)(O)c1ccccc1 (stereo not given) — higher, 93.6%
- CCCCCCCCCCCCCCCCCC1=NCCN1CS(=O)(=O)O — lower, 30.3%
- CCCCCCCCCCCC(=O)OC(C)C(=O)Nc1ccccc1 (stereo not given) — higher, 91.7%
- CCCCCCCCCCC1OC(C)CC(C)O1 (stereo not given) — higher, 98.6%
- Cc1ccc(OCCn2ccc(=O)n(CCOc3ccc(Cl)cc3C(=O)c3cc(C)cc(C)c3)c2=O)cc1 — lower, 22.4%
- O=C1C(Cl)=C(SC2=NCCN2)C(=O)c2ccccc21 — lower, 61.1%
